The results in this text go back to PubChem BioAssay.

A short description of the first assay: MRP1 drug-resistance reversers in H69AR cells – cell-based, doxorubicin co-treatment, pilot screen (AID 601). To be noted: H69AR cells + 2 uM doxorubicin, CellTiter-Glo, 72 h; measured here: viability with 2 uM doxorubicin; at 10 µM; stronger effect = lower value. (In general: ATP-based viability assays read luminescence as a measure of living cells.)
For orientation: viability means a read-out of living cells in per cent, often relative to untreated cells. Turning to `Cn1cccc1Cc1nnc(SCC(N)=O)n1-c1ccc(F)cc1`, the viability turned out to be 87.6%.

With `N#CC1=C(N)N(c2ccccc2)C(c2ccco2)C1(C#N)C#N` (centres undefined), the viability is 86.4%.

Take `CCCNC(=O)C1=C(C)C(=O)OC12CCC(C)CC2` (centres undefined): the viability was found to be 90.2%.

On to `CCCS(=O)(=O)C(=C1Nc2ccccc2N1)S(=O)(=O)CCC`, for which the viability came out at 89.8%.

As to `O=C(CC(CC(=O)c1ccccc1)C(=O)O)c1ccccc1`, the viability stood at 96.5%.

Take `CCS(=O)(=O)N1CCC(C(=O)NC2CCCCC2)CC1`: the viability worked out at 86.1%.

Take `COc1ccc(N2C(=O)C3CCCN3C2c2ccc(F)cc2)cc1Cl` (centres undefined): the viability stood at 88.7%.

As for `O=C(Nc1nccs1)c1ccc(Cl)c(S(=O)(=O)N2CCCCC2)c1`, the viability came out at 96.7%.

In the case of `CC(=O)N1CCc2cc(S(=O)(=O)CCC(=O)Nc3cccc(F)c3)ccc21`, the viability amounted to 80.7%.

In the case of `Oc1ccc(N2CCN(C(c3cccnc3)c3nnnn3Cc3ccccc3)CC2)cc1` (centres undefined), the viability worked out at 92.9%.

On to `CCOP(=O)(c1ccc(N(C)C)cc1)C(O)c1c(Cl)cccc1Cl` (centres undefined), for which the viability is 89.6%.

Turning to `CCCn1c(SCC(=O)NC(C)(C)C)nnc1C(C)C`, the viability was determined as 89.1%.

In the case of `CCCCOC(=O)Cn1c(=N)n(CCN2CCOCC2)c2ccccc21`, the viability amounted to 79.2%.

Take `CCOC(=O)c1c(C)n(C)c2ccc(O)c(S(=O)(=O)c3ccccc3)c12`: the viability turned out to be 88.9%.

For `CCN1CCN(CCNC(=O)c2cn(C(C)c3ccccc3F)nn2)CC1` (centres undefined), the viability is 87.8%.

On to `Cc1ccnc(NS(=O)(=O)c2ccc(NC(=O)Cc3cccs3)cc2)n1`, for which the viability amounted to 91.9%.

With `c1ccc(CSCc2cn3ccsc3n2)cc1`, the viability was 84.6%.

Take `Cc1nnc(N(C)C(=O)c2cccnc2)s1`: the viability was found to be 87.5%.

Turning to `O=C(NC1CCCCC1)C(c1ccco1)N(Cc1cccnc1)C(=O)C1COc2ccccc2O1` (centres undefined), the viability was 88.1%.

`Cc1cc(Cn2ccnc2)c(C)cc1Cn1ccnc1`: the viability is 94.1%.

The assay is the same for the next values; noted with them: H69AR cells, CellTiter-Glo, 72 h; compound alone cytotoxicity; at 10 µM.
As for `CC(=O)Nc1ccc(NS(=O)(=O)c2ccc(Cl)c(C(=O)O)c2)cc1`, the viability is 103%.

As to `CCN1CCCC1CNCc1ccc(Cl)cc1Cl` (centres undefined), the viability turned out to be 104%.

Regarding `Cc1sc2ncnc(SCC(=O)N3CCCC3)c2c1C`, the viability stood at 93%.

Take `Brc1ccc2[nH]ncc2c1`: the viability came out at 91.6%.

Take `CCOC(=O)c1cccc(NC(=O)CSc2nc3cccnc3n2C)c1`: the viability worked out at 93.2%.

For the compound `CCn1c(SCC(=O)N2c3ccccc3CCc3ccccc32)nc2c1c(=O)n(C)c(=O)n2C`, the viability was 94.3%.

Consider `CCN(C(=O)CN1CCN(c2ccccc2OC)CC1)c1c(N)n(Cc2ccccc2)c(=O)[nH]c1=O`, for which the viability was 100%.

For the compound `O=C(NCc1ccccn1)c1ccc2nc(-c3ccco3)c(-c3ccco3)nc2c1`, the viability was found to be 73.8%.

With `COCCNC(=O)c1c(N)n(/N=C/c2cccs2)c2nc3ccccc3nc12`, the viability was 74.7%.

Take `CN(C)Cc1c(O)ccc2oc(Cc3ccccc3)cc12`: the viability was 91%.

Take `COc1cc(/C=N/n2c(C)nnc2C)cc(OC)c1OC`: the viability came out at 103%.

`Cn1c(=O)c2c(nc(NCc3ccco3)n2C/C=C/c2ccccc2)n(C)c1=O`: the viability is 101%.

Turning to `CCn1c(C(Cc2ccccc2)NC(=O)COC)nc2ccccc21` (centres undefined), the viability was 87.4%.

`COc1ccccc1OCc1ccc(C(=O)Nc2ccncc2)o1`: the viability turned out to be 89.4%.

On to `COc1ccc(OC)c(-n2nnnc2SCC(=O)NCc2ccc3c(c2)OCO3)c1`, for which the viability stood at 93.9%.

Consider `O=C(CSc1nnc(-c2cnccn2)n1Cc1ccco1)c1ccc(Cl)cc1`, for which the viability worked out at 80.7%.

`Cc1cc(=O)oc(C)c1C(=O)O`: the viability stood at 92%.

Take `COc1cccc(CN=CC2=C(O)CC(C)(C)CC2=O)c1OC`: the viability came out at 100%.

As to `O=C(CCNC(=O)Cn1ccc2ccccc2c1=O)NCCN1CCN(c2ccccc2F)CC1`, the viability amounted to 88.1%.

As to `Cn1cccc1Cc1nnc(SCC(N)=O)n1-c1ccc(F)cc1`, the viability came to 99.8%.

`N#CC1=C(N)N(c2ccccc2)C(c2ccco2)C1(C#N)C#N` (centres undefined): the viability is 85.5%.

Consider `CCCNC(=O)C1=C(C)C(=O)OC12CCC(C)CC2` (centres undefined), for which the viability is 95.3%.

As to `CCCS(=O)(=O)C(=C1Nc2ccccc2N1)S(=O)(=O)CCC`, the viability came to 103%.

In the case of `O=C(CC(CC(=O)c1ccccc1)C(=O)O)c1ccccc1`, the viability worked out at 102%.

As for `CCS(=O)(=O)N1CCC(C(=O)NC2CCCCC2)CC1`, the viability came out at 97.4%.

On to `COc1ccc(N2C(=O)C3CCCN3C2c2ccc(F)cc2)cc1Cl` (centres undefined), for which the viability came out at 87.4%.

For `O=C(Nc1nccs1)c1ccc(Cl)c(S(=O)(=O)N2CCCCC2)c1`, the viability was found to be 87.2%.

As for `CC(=O)N1CCc2cc(S(=O)(=O)CCC(=O)Nc3cccc(F)c3)ccc21`, the viability was 93.8%.

With `Oc1ccc(N2CCN(C(c3cccnc3)c3nnnn3Cc3ccccc3)CC2)cc1` (centres undefined), the viability is 90.2%.

Take `CCOP(=O)(c1ccc(N(C)C)cc1)C(O)c1c(Cl)cccc1Cl` (centres undefined): the viability was 90.1%.

As to `CCCn1c(SCC(=O)NC(C)(C)C)nnc1C(C)C`, the viability stood at 93%.

Consider `CCCCOC(=O)Cn1c(=N)n(CCN2CCOCC2)c2ccccc21`, for which the viability came out at 95.5%.

`CCOC(=O)c1c(C)n(C)c2ccc(O)c(S(=O)(=O)c3ccccc3)c12`: the viability was determined as 87.9%.

Take `CCN1CCN(CCNC(=O)c2cn(C(C)c3ccccc3F)nn2)CC1` (centres undefined): the viability came to 96.4%.

For the compound `Cc1ccnc(NS(=O)(=O)c2ccc(NC(=O)Cc3cccs3)cc2)n1`, the viability stood at 100%.

In the case of `c1ccc(CSCc2cn3ccsc3n2)cc1`, the viability is 99.1%.

Consider `Cc1nnc(N(C)C(=O)c2cccnc2)s1`, for which the viability turned out to be 88.7%.

Consider `O=C(NC1CCCCC1)C(c1ccco1)N(Cc1cccnc1)C(=O)C1COc2ccccc2O1` (centres undefined), for which the viability was determined as 81.1%.

Turning to `Cc1cc(Cn2ccnc2)c(C)cc1Cn1ccnc1`, the viability came to 101%.
